The source of these data is article PMC7819943, “Rice protein-binding microarrays: a tool to detect cis-acting elements near promoter regions in rice”.

Whole data set: some 68,000 sequences, median “fluorescence intensity (a.u.)” near 9,100, cut for the highest 2% near 16,000. The sample holds the highest values, similar sequences and a random draw of the others, so the mix is not that of the screen.

The target of the assay is OsWRKY34 (Oryza sativa, UniProt Q0JBA9 1-250). The assay can be described thus: protein-binding microarray (RPBM); PBS, 2% BSA, 51.3 ng/ul salmon testes DNA, 50 uM zinc acetate, 200 nM TF, 25 C, 1 h; high values mean tight binding. The settings on record: protein: recombinant; tags: N-terminal polyhistidine and DsRed monomer fusion (pET32a); label: CyDye5-dUTP incorporated in the synthesized complementary strand; 3' TTTTT single-stranded linker to array surface; dsDNA, one strand shown. The procedure, abridged: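 Binding signal is reported as fluorescence intensity per feature (arbitrary units) from an Axon 4000B scanner. Incubation used 200 nM of each Ni–NTA-purified, N-terminally polyhistidine- and DsRed-fused transcription factor from E. coli BL21-CodonPlus on a double-stranded custom Agilent array for 1 h at 25 °C, with 50 µM zinc acetate in the buffer, followed by washing.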
OsWRKY34, sequence (Q0JBA9 entry or part of it): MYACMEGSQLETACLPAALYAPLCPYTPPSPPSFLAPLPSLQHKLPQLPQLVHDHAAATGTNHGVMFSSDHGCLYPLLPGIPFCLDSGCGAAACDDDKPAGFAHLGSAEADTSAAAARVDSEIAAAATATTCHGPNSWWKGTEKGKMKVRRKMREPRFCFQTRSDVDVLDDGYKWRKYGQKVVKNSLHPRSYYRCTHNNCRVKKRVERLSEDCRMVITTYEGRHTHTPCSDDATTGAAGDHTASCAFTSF
In the case of “AGGAAATGTCTCATCAAATACTAGATTGGTTTTTTTTTACCGGAGTCACCTAGTGCAG”, the binding signal is 8960 fluorescence intensity (a.u.). For “TCACGCATCGGCGCCGCCCTCCGGCCAGCAGCGACTCGCCCGGAGTCACCTAGTGCAG”, the binding signal was 44600 fluorescence intensity (a.u.). On to “CCTTGTCTGTACTCTCTCTACTTTCCACCTCTATCCGCCTCGGAGTCACCTAGTGCAG”, for which the binding signal is 9420 fluorescence intensity (a.u.). The result for “TAGTCTTTGTCGTTTCCATGTATAACTCTATTTATCTTTCCGGAGTCACCTAGTGCAG” reads 12400 fluorescence intensity (a.u.); that for “TGAGTCTTCACAATCCCATGTCACATGATCATGTGATCTTCGGAGTCACCTAGTGCAG”, 9860 fluorescence intensity (a.u.).

Take “CCCACCATTTTATATTATAAGCTGTTTGACTTTTTCTTAACGGAGTCACCTAGTGCAG”: the binding signal is 13100 fluorescence intensity (a.u.). Consider “CCGAAGATATCAACCAAACAGACCCGAACTTCTTCCCATTCGGAGTCACCTAGTGCAG”, for which the binding signal is 8360 fluorescence intensity (a.u.). The result for “ATTTCCCGTCCTTGTCCTAAATGAGTACTAATTTTGATTTCGGAGTCACCTAGTGCAG” reads 10400 fluorescence intensity (a.u.). The same measure for “TTCTTTTTTTGTGGGGAGAGGCGGGCTGTTTTTTTCTTGCCGGAGTCACCTAGTGCAG”: 15900 fluorescence intensity (a.u.); for “CTCCCTTCGTTTCGAAATGTTTGACGCCGTTGACTTTTTACGGAGTCACCTAGTGCAG”: 22800 fluorescence intensity (a.u.). The result for “GGTTTGGTTTTGTTTAGTGGGTTAGAAGCCAATGAGAGCACGGAGTCACCTAGTGCAG” reads 10300 fluorescence intensity (a.u.). As to “TTTTGAAATCCGCGCCTACTTTTTTCTTGTCTCTTCTGTGCGGAGTCACCTAGTGCAG”, the binding signal is 8400 fluorescence intensity (a.u.). The result for “CCGGTGGGGTGGGGAATTCGGCGGAGGAAGACGACGACGACGGAGTCACCTAGTGCAG” reads 9250 fluorescence intensity (a.u.); that for “TTACACGCCTAATCATCGAAAACCTAATCTTATGCTTTCTCGGAGTCACCTAGTGCAG”, 8790 fluorescence intensity (a.u.); that for “ACACGGCCACCCGCATCCGCACCACCCGCAAGCCGCGACGCGGAGTCACCTAGTGCAG”, 9450 fluorescence intensity (a.u.).

For “ATTGGGCTGGAATGAGATTCACGGGAGGGTAACTGGCGGTCGGAGTCACCTAGTGCAG”, the binding signal was 12300 fluorescence intensity (a.u.). The same measure for “CCAGTTTGTATCTCATGTATTGGGCCTCGAAATCTGGTATCGGAGTCACCTAGTGCAG”: 12200 fluorescence intensity (a.u.); for “TCTGACACCTATCTCTCCTGGATTCTCCATGCTTTCTTTCCGGAGTCACCTAGTGCAG”: 10300 fluorescence intensity (a.u.).

In the case of “TTCGTGGTTTCGTTCAGCTTGATTTCGCTTGACACATCGACGGAGTCACCTAGTGCAG”, the binding signal is 9110 fluorescence intensity (a.u.). With “TCCGGGCTGGGTGGGTGGGGTGGGGATGGAGCTTGCCTGGCGGAGTCACCTAGTGCAG”, the binding signal is 24100 fluorescence intensity (a.u.). With “CCGCCGAGTCACTGCTCTCGTTCTTATCCACACTGCCCGACGGAGTCACCTAGTGCAG”, the binding signal was 9120 fluorescence intensity (a.u.). On to “CTTCGTGTTCGTCGTGGTCTCTTGTTTCTTCTTCTTCTTCCGGAGTCACCTAGTGCAG”, for which the binding signal is 22000 fluorescence intensity (a.u.). “TCTCTTTCTTTCCTTAACTCTCTTTCTCTACTCTCCACTCCGGAGTCACCTAGTGCAG”: the binding signal is 9580 fluorescence intensity (a.u.). The result for “AACGGTACCATCACCATCATTTATCATGGGCACAACTTGCCGGAGTCACCTAGTGCAG” reads 8810 fluorescence intensity (a.u.); that for “TCCCATCACACACACCACCGCTCCGCTCCATGTCGCACCACGGAGTCACCTAGTGCAG”, 8350 fluorescence intensity (a.u.). “AACTGAATTGTTGGTTTTTTCGGTTTTCGGTTGTCAGTTCCGGAGTCACCTAGTGCAG”: the binding signal was 11900 fluorescence intensity (a.u.). For “CCGCGGTGGGGCATGGTGGTGAGGTGGGAGGGAGGGAGCTCGGAGTCACCTAGTGCAG”, the binding signal was 17100 fluorescence intensity (a.u.). Turning to “ACCTGTGCTTGATGGGATGGAAGCTTGGATTAGGTTGGTTCGGAGTCACCTAGTGCAG”, the binding signal is 8560 fluorescence intensity (a.u.). Consider “CAATGCACTGTTCATCTTCAGTAGTTATGTTTTCTCAGTGCGGAGTCACCTAGTGCAG”, for which the binding signal is 10400 fluorescence intensity (a.u.).

With “CGTTGACTTTTTAGCACATGTTTGACCGTTCGTCTTATTCCGGAGTCACCTAGTGCAG”, the binding signal is 29000 fluorescence intensity (a.u.). For “TGATGTTACTTTGATTTGGGGTTTGATTTGGGAATATGCACGGAGTCACCTAGTGCAG”, the binding signal was 13500 fluorescence intensity (a.u.). Take “TTCACCACCACCGCCACGGCCTCTGCCTCTCGCTCTCTCTCGGAGTCACCTAGTGCAG”: the binding signal was 10200 fluorescence intensity (a.u.). The same measure for “TGTCTAGCTGCTCCGACCAGTCAACCGTTGAACGTTGACTCGGAGTCACCTAGTGCAG”: 14700 fluorescence intensity (a.u.); for “ATGTTTGACTTTTTTTTAAAAAATTTATATTTTTTTAAATCGGAGTCACCTAGTGCAG”: 8390 fluorescence intensity (a.u.). On to “GGGTGGCGTCCTGTTGTCATCTTTTATCCCTCTTGAATTCCGGAGTCACCTAGTGCAG”, for which the binding signal is 21500 fluorescence intensity (a.u.).

In the case of “AAAGCCGTCGTATTGTCATCCGCCGCTCGCTGACTCATTCCGGAGTCACCTAGTGCAG”, the binding signal was 8310 fluorescence intensity (a.u.). Turning to “TGTACTGTAGGGGTGGGATTGTGATTGGAAAATGAATGAACGGAGTCACCTAGTGCAG”, the binding signal was 18600 fluorescence intensity (a.u.).

Turning to “ATCGTTATCTATTGCCGTATGTTATTTCGTTGTTCCGTCTCGGAGTCACCTAGTGCAG”, the binding signal is 8920 fluorescence intensity (a.u.). Turning to “GGGATGGATGGAGGCGGCGGTGCTGAGGTGGTGGGACTGTCGGAGTCACCTAGTGCAG”, the binding signal is 8460 fluorescence intensity (a.u.). The same measure for “GGCTGCCCGCTCCTACATCCACATGCATGCTTCACACTGCCGGAGTCACCTAGTGCAG”: 8330 fluorescence intensity (a.u.); for “CCTCCGCTCCTAAATATTTGACACCGCTGACTTTTTAAAACGGAGTCACCTAGTGCAG”: 11100 fluorescence intensity (a.u.); for “GTGGGATTCGCCTGCTTGCTTGCTGGGGCCTTGGGAAATGCGGAGTCACCTAGTGCAG”: 8230 fluorescence intensity (a.u.).
